Calls of active or inactive are those of the source. How the source made its calls: active means hit-call score of the fitted dose curve at least 0.9, where 1 is the maximum; inactive means score below 0.9.
tested on: not listed separately; assay: ATG_Oct_MLP_CIS: Attagene CIS-FACTORIAL HepG2 Assay for human Octamer-Binding Transcription Factor (Oct) (AID 2282993); conditions: HepG2 Attagene cis-factorial Oct reporter, mRNA; actives raise or lower the signal
Method in brief: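 Read-out: reporter mRNA via RT-PCR plus capillary electrophoresis of 6-FAM-labelled fragments. Transiently transfected HepG2, 24 h exposure, endogenous TF activity on cis elements. Gain or loss of signal fitted relative to DMSO.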

| SMILES | outcome |
| --- | --- |
| CCC(=O)OCCOc1ccccc1 | inactive |
| C[N+](C)(C)CCCCCC[N+](C)(C)C | inactive |
| COc1ccc(N=Nc2cc(C)c(N=Nc3ccc(S(=O)(=O)O)cc3)cc2OC)cc1 | inactive |
| COC(=O)C=C(C)CCC=C(C)C | inactive |
| CC(=O)OCCCc1ccccc1 | inactive |
| OCC(O)c1ccccc1 (centres undefined) | inactive |
| CCCCC(CC)COC(C)=O (centres undefined) | inactive |
| CC(C)OCCO | inactive |
| COCCOC(=O)c1ccccc1C(=O)OCCOC | inactive |
| Cc1ccc(OC(=O)c2ccccc2O)cc1 | inactive |
| CCCCCCCCCC(=O)OC | inactive |
| Cc1c(Cl)cccc1[N+](=O)[O-] | inactive |
| CCCCC(CC)(CO)CO | inactive |
| Nc1ccc2c(O)cc(S(=O)(=O)O)cc2c1 | inactive |
| O=CCc1ccccc1 | inactive |
| CC(C)CCCCCCc1ccc(OCCOCCO)cc1 | inactive |
| C=C(C)C(=O)OCCOCCOCCOCCOC(=O)C(=C)C | inactive |
| O=[N+]([O-])c1cccc(Cl)c1 | inactive |
| CC(=O)Nc1ccc(C(=O)CCl)cc1 | inactive |
| Cc1ccc(-c2ccccc2)cc1 | inactive |

biological target: Cellular tumor antigen p53 (Homo sapiens) (UniProt P04637); assay: ATG_p53_CIS: Attagene CIS-FACTORIAL HepG2 Assay for human p53 Transcription Factor (AID 2282994); conditions: HepG2 p53 cis-element reporter, Attagene mRNA; actives raise or lower the signal
Method in brief: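 Using HepG2 hepatoma cells carrying cis-acting multiplexed reporters, mRNA induction is detected after a 24 h exposure. Gain- and loss-of-signal responses are fitted relative to DMSO-treated cells.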

Cellular tumor antigen p53 (Homo sapiens), sequence (P04637 whole entry, looked up): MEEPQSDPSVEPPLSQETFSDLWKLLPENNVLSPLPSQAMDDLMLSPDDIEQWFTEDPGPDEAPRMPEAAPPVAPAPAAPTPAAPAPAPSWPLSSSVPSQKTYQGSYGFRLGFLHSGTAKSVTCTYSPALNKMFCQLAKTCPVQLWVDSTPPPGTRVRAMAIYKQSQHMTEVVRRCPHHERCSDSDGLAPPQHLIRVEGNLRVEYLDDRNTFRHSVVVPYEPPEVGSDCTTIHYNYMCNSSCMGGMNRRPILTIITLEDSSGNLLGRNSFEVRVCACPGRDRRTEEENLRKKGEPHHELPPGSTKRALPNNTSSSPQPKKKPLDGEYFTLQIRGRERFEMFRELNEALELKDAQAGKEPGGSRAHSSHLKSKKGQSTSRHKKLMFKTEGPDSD

| SMILES | outcome | AC50 |
| --- | --- | --- |
| CCCCSCCCC | inactive |  |
| CCCCC1(COC(=O)CCC(=O)O)C(=O)N(c2ccccc2)N(c2ccccc2)C1=O | inactive |  |
| Cc1occc(=O)c1OC(=O)C(C)C | inactive |  |
| CC(C)(C)c1ccc(C(=O)O)cc1 | inactive |  |
| CC1CC(O)CC(C)(C)C1 (centres undefined) | inactive |  |
| CCCOC(=O)c1c(Cl)c(Cl)c(Cl)c(Cl)c1C(=O)OCCC | inactive |  |
| CC(C)CCOC(=O)c1ccccc1 | inactive |  |
| O=C(O)c1cccnc1C(=O)O | inactive |  |
| CCC(C)c1cc([N+](=O)[O-])cc([N+](=O)[O-])c1OC(=O)OC(C)C (centres undefined) |  | 25 µM (active) |
| Cc1cccc(Nc2ccccc2)c1 | inactive |  |
| C=C[Si]1(C)O[Si](C)(C=C)O[Si](C)(C=C)O[Si](C)(C=C)O1 (centres undefined) | inactive |  |
| Brc1ccc(Br)c(Br)c1 | inactive |  |
| CCOc1ccc(NC(=O)CC(C)O)cc1 (centres undefined) | inactive |  |
| CS(=O)(=O)OCCCCOS(C)(=O)=O | inactive |  |
| CC1(C)O[C@@H]2[C@@H](CO[C@@]3(COS(N)(=O)=O)OC(C)(C)O[C@@H]23)O1 | inactive |  |
| C[N+](C)(C)CCCCCC[N+](C)(C)C | inactive |  |
| COc1ccc(N=Nc2cc(C)c(N=Nc3ccc(S(=O)(=O)O)cc3)cc2OC)cc1 | inactive |  |

| SMILES | outcome | AC50 |
| --- | --- | --- |
| COC(=O)C=C(C)CCC=C(C)C | inactive |  |
| CC(=O)OCCCc1ccccc1 | inactive |  |
| CCCCOCC | inactive |  |
| OCC(O)c1ccccc1 (centres undefined) | inactive |  |
| CC(C)OCCO | inactive |  |
| COCCOC(=O)c1ccccc1C(=O)OCCOC | inactive |  |
| Cc1ccc(OC(=O)c2ccccc2O)cc1 | inactive |  |
| Cc1c(Cl)cccc1[N+](=O)[O-] | inactive |  |
| CCCCC(CC)(CO)CO | inactive |  |
| Nc1ccc2c(O)cc(S(=O)(=O)O)cc2c1 | inactive |  |
| O=CCc1ccccc1 | inactive |  |
| CC(C)CCCCCCc1ccc(OCCOCCO)cc1 | inactive |  |
| C=C(C)C(=O)OCCOCCOCCOCCOC(=O)C(=C)C | inactive |  |
| [O-]n1ccccc1=S.[O-]n1ccccc1=S.[Zn+2] | inactive |  |
| O=[N+]([O-])c1cccc(Cl)c1 | inactive |  |
| CC(=O)Nc1ccc(C(=O)CCl)cc1 | inactive |  |
| Cc1ccc(-c2ccccc2)cc1 | inactive |  |

Reference: PubChem BioAssay (EPA / NIEHS)
